From PubChem BioAssay AID743415 (Broad Institute, 2014)
Entries with a potency or affinity are not part of this list. Active and inactive are the calls of the source.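 How the source made its calls: active means compounds lowering Shn3 expression whose fitted half-maximal concentration is at most twice the top valid dose; inconclusive means flat partial decrease or an invalid curve fit; inactive means the rest.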

Assay: Shn3 transcript knock-down in Clone20 cells – cell-based, qPCR, cherry-pick, dose response (AID 743415)
Conditions: Shn3 mRNA qPCR, overnight; series mostly up to 35 µM; relative Shn3 expression (fraction): at the top concentration

SMILES | relative Shn3 expression (fraction)
O=C(c1cc(COc2ccc3ncccc3c2)on1)N1CCCCCC1 | 0.889 (inactive)
Cc1ccc(-c2csc(N3CCC(NS(=O)(=O)c4ccc5c(c4)OCCO5)CC3)n2)cc1 | 1.51 (inactive)
CCCOC(=O)c1ccc(OCC(O)Cn2c(C)nc3ccccc32)cc1 (configuration not stated) | 1.21 (inactive)
COCCNc1nc(NCc2ccc(C(C)C)cc2)c2sccc2n1 | 1.75 (inactive)
COCOCCn1cc(CN2CCS(=O)(=O)N(Cc3ccc(-c4ccc(Cl)c(Cl)c4)cc3)C(C(C)C)C2=O)nn1 (configuration not stated) | 1.43 (inactive)
CC(C)CCOc1cccc(OCC(=O)Nc2ccncc2)c1 | 1.53 (inactive)
Cc1ccccc1C(=O)N1CCN(c2ccc(NC(=O)CSc3ccc(Cl)cc3)cc2)CC1 | 2.02 (inactive)
CN(CC(=O)Nc1ccccc1Cl)C(=O)c1cccc(S(=O)(=O)N2CCN(c3ccccc3)CC2)c1 | 1.95 (inactive)
CC1CCCC(NC(=O)c2cccc(S(=O)(=O)N3CCN(c4ccccc4)CC3)c2)C1C (configuration not stated) | 1.12 (inactive)
Cc1ccc(CNC(=O)c2cc3c(C)nc4ccccc4c3o2)cc1 | 1.06 (inactive)
COc1ccc(C(=O)Nc2nc3ccccc3s2)c(OC)c1 | 0.722 (inactive)
CCOc1cc(CNCCc2ccc(S(N)(=O)=O)cc2)ccc1OCc1ccccc1 | 2.11 (inactive)
Cn1c(=O)c2c(nc(NCc3ccco3)n2CCc2ccccc2)n(C)c1=O | 1.31 (inactive)
Cc1cccc(NS(=O)(=O)c2ccc(C3CCCCC3)cc2)c1 | 2.21 (inactive)
CC(=O)Nc1ccc(OCC(=O)Nc2ccc(Cl)c(S(=O)(=O)N3CCOCC3)c2)cc1 | 0.846 (inactive)
CCCCNc1cc(C)nc(NCc2ccccc2)n1 | 3.52 (inactive)
COc1ccccc1NC(=O)Cn1cc(C(=O)C2CC2)c2ccccc21 | 1.44 (inactive)
Cc1ccnc(SCC(=O)Nc2sc3c(c2C#N)CCCC3)n1 | 1.33 (inactive)
Oc1ccc(-c2n[nH]c(C(F)(F)F)c2-c2ccccc2)c(O)c1 | 1.47 (inactive)

SMILES | relative Shn3 expression (fraction)
O=C(Cn1cnc2ccccc21)Nc1cccc(S(=O)(=O)N2CCCC2)c1 | 0.958 (inactive)
COc1cc(NC(=O)c2cccc3c(-c4cccnc4)coc23)cc(OC)c1OC | 0.765 (inactive)
CCOC(=O)c1cn(CC(=O)Nc2cccc(Cl)c2C)nn1 | 0.955 (inactive)
c1ccc(CNc2ncnc3scc(-c4cccs4)c23)nc1 | 0.593 (inactive)
CN(c1ccccc1)S(=O)(=O)c1cccc(NC(=O)CSc2nncs2)c1 | 1.14 (inactive)
O=C(COC(=O)c1n[nH]c2ccccc12)Nc1ccc(S(=O)(=O)N2CCCC2)cc1 | 1.75 (inactive)
CCN(CC)S(=O)(=O)c1ccc(S(=O)(=O)Nc2c(C)nn(C)c2C)cc1 | 1.13 (inactive)
O=C(Nc1ccc(N2CCOCC2)cc1)c1ccc(Cl)c(S(=O)(=O)N2CCCC2)c1 | 1.52 (inactive)
Cn1nc(CC(=O)Nc2ccc3c(c2)OCCO3)c2ccccc2c1=O | 1.02 (inactive)
CCc1ccccc1NC(=O)COC(=O)c1c(C)nsc1NC | 1.31 (inactive)
O=C(Nc1ccc(Cl)cc1)c1cc(S(=O)(=O)N2CCOCC2)cs1 | 1.29 (inactive)
Cc1nc2scc(C)n2c(=O)c1S(=O)(=O)Nc1ccc(N2CCOCC2)c(Cl)c1 | 1.48 (inactive)
Nc1ncnc2c1c(-c1ccc(Oc3ccccc3)cc1)cn2C1CCCC1 | 0.905 (inactive)
CCCn1c(C)cc(C(=O)CN2C(=O)c3ccccc3S2(=O)=O)c1C | 1.12 (inactive)
Cc1ccc(-c2nc3ncccc3o2)cc1NC(=O)c1sc2ccccc2c1Cl | 1.22 (inactive)
CC(C)(C)C(=O)Nc1ccc(NC(=O)c2ccco2)nc1 | 0.709 (inactive)
CCn1c(CNC(=O)c2cc(OC)c(OC)c(OC)c2)cc2cc(C)ccc21 | 1.06 (inactive)
CCCCOCCCNc1ncnc2c1[nH]c1ccccc12 | 1.63 (inactive)
